Source: ChEMBL document CHEMBL3988442, “University of Dundee, Small-Polar-MMV Screening Library” (2021)
The campaign covered roughly 53,000 compounds. About 900 (1.7%) showed an effect of 50% or more. For the sample, strong results were picked, then their nearest neighbours and some compounds at random.

system: Mycobacterium tuberculosis; experiment: Cornell - Phenotypic assay to identify agents that inhibit growth of Mycobacterium tuberculosis; format: functional; set-up: scale not given: direction of the effect not stated beside the values; conditions: 10 mM as filed; unlikely as a test dose

First: COc1ccccc1C1Cn2c(C)cnc2CN1Cc1ccc(C)nc1 (stereo not drawn)
Second: Cc1ccc2c(n1)N(Cc1cccnc1)CCN(C(=O)C1CC=CC1)C2
The “Percent Effect” value of the first is lower: -10.88% for the first, 30.61% for the second.

Compared with O=C(c1c(F)cccc1F)N1CCC[C@@H]1Cn1c(=O)oc2ccccc21, CN(Cc1cccc(F)c1)C(=O)CN1CCCC1CCc1ccccc1 (stereo not drawn) is higher in “Percent Effect” value: 34.56% for the first, 61.93% for the second.

Going from COc1cccc(OC2CN(C(=O)c3sccc3C)C2)c1 to COc1cccc(OC2CN(C(=O)c3ccoc3C)C2)c1, the “Percent Effect” value falls from 55.64% to -6.916%.

Compared with COc1cccc(OC2CN(C(=O)c3c(C)noc3C)C2)c1, COc1ccccc1-c1cc(NC(=O)COCC2CC2)[nH]n1 is higher in “Percent Effect” value: 10.7% for the first, 43.6% for the second.

Going from Cc1nc2c(c(NCc3cnc4c(c3)CCC4)n1)CNC2 to CN(C)c1nc2c(c(N3CCc4ccccc4C3)n1)CCNC2, the “Percent Effect” value rises from 4.431% to 60.07%.

Going from COCCS(=O)(=O)c1ncc(CN(C)C)n1Cc1ccccc1 to COCCN1C[C@@H](c2ccccc2)[C@@]2(CCN(CC(=O)N(C)C)C2=O)C1.O=C(O)C(F)(F)F, the “Percent Effect” value rises from 5.309% to 13.65%.

Going from N#CCCN(CCC#N)C(=O)CN1CCCC1Cc1cccc(F)c1 (stereo not drawn) to CN(Cc1cccc(F)c1)C(=O)CN1CCCCC1Cn1cncn1 (stereo not drawn), the “Percent Effect” value falls from 5.513% to -21.34%.

Going from NC(=O)Nc1cccc(Oc2ccccn2)c1 to O=C(c1ccncc1)N1CCCC1c1nc(O)cc(-c2ccccn2)n1 (stereo not drawn), the “Percent Effect” value falls from 3.298% to -36.16%.

Compared with OCCN1CCN(CC(O)c2ccc(C(F)(F)F)cc2)CC1 (stereo not drawn), CN1C[C@H](O)[C@]2(CCN(Cc3ccc(OC(F)(F)F)cc3)C2)S1(=O)=O is higher in “Percent Effect” value: -26.61% for the first, 30.47% for the second.

First: O=c1oc(-c2ccc(F)cc2)nn1CN1CCSCC1
Second: Fc1cccc(CN2CCC[C@H](Cn3nnc(-c4ccccn4)n3)C2)c1
The “Percent Effect” value of the first is lower: -31.85% for the first, 14.75% for the second.

Compared with CC(C)NC(=O)[C@@H]1CN(C(=O)C2CC2)C[C@]12Cc1ccccc1C(=O)N2, CCS(=O)(=O)N1C[C@@H](C(=O)NC(C)C)[C@@]2(Cc3ccccc3C(=O)N2)C1 is higher in “Percent Effect” value: 41.43% for the first, 50.91% for the second.

Going from CN1C[C@@H](C(=O)NCC(F)(F)F)[C@@]2(CCc3ccccc3C(=O)N2)C1 to CNC(=O)C1CN(C)CCN(C(=O)CCn2nnc3ccccc32)C1 (stereo not drawn), the “Percent Effect” value rises from 4.729% to 37.61%.

Compared with CC(Cn1cccn1)NC(=O)Nc1ccc(N(C)C)nc1 (stereo not drawn), CC(CNC(=O)Nc1ccc(N(C)C)nc1)Cn1cccn1 (stereo not drawn) is higher in “Percent Effect” value: -5.183% for the first, 53.74% for the second.

Compared with CCN(CC)c1ccc(NC(=O)NC(C)Cn2cccn2)cn1 (stereo not drawn), CCC(=O)Nc1ccc(C(C)Nc2nc3c(cnn3C)c(=O)[nH]2)cc1 (stereo not drawn) is higher in “Percent Effect” value: -29.36% for the first, 16.12% for the second.

Going from O=C(C[C@@H]1COC[C@H]2CN(Cc3ccc(F)cc3)C[C@@H]12)N1CCCC1.O=C(O)C(F)(F)F to O=C(O)c1ccc(CN2CCCC(Cc3ccn[nH]3)C2)cc1 (stereo not drawn), the “Percent Effect” value rises from -5.358% to 18.19%.

Compared with CC(C)c1noc(C2CCN(C(=O)C3CCCO3)CC2)n1 (stereo not drawn), CCc1noc(C(C)N2CCN(CC(=O)N3CCOCC3)CC2)n1 (stereo not drawn) is higher in “Percent Effect” value: 4.846% for the first, 11.6% for the second.

Going from O=c1c2cc3c(cc2nnn1Cc1cccc(F)c1)OCCO3 to Fc1ccc([C@@H]2COC[C@H]2NCc2cccc(F)c2)cc1.O=C(O)CC(O)(CC(=O)O)C(=O)O, the “Percent Effect” value rises from -9.384% to 12.54%.

Compared with COC(=O)Nc1nc2c(s1)CN(C(=O)NCc1cccs1)CC2, CC(C)NC(=O)Nc1nc2c(s1)CN(C(=O)NCc1cccs1)CC2 is higher in “Percent Effect” value: 35.61% for the first, 53.32% for the second.

Going from O=C(Nc1nc2c(s1)CN(C(=O)NCc1cccs1)CC2)C1CC1 to O=C(c1cnc(-c2cccs2)s1)N1CCCC(n2ccnc2)C1 (stereo not drawn), the “Percent Effect” value falls from 25.74% to 6.926%.

Going from Cc1cccc(OCCN2CCC(c3ccnn3CCO)CC2)c1 to Cn1ncc2c(NCCCOc3cccnc3)nc(C3CCCC3)nc21, the “Percent Effect” value rises from -13.34% to -0.5342%.

Going from Cc1nn(CCCNC(=O)C2CCN(S(C)(=O)=O)CC2)cc1Br to Cc1nn(CCCNC(=O)C2CCN(S(C)(=O)=O)CC2)cc1Cl, the “Percent Effect” value falls from 34.63% to 12.8%.

Compared with Cc1nn(CCCNC(=O)C2CCN(S(C)(=O)=O)CC2)c(Cl)c1Cl, CCS(=O)(=O)CCNc1nc(C2CCCC2)nc2c1cnn2C is lower in “Percent Effect” value: 51.75% for the first, -9.599% for the second.

Going from CCCn1nnnc1COc1ccc(C(=O)OC)cc1 to OCCn1nnnc1Cc1ccc(Br)cc1, the “Percent Effect” value rises from 2.105% to 32.76%.

First: CC(Nc1nc2c(cnn2C)c(=O)[nH]1)c1ccc(F)cc1 (stereo not drawn)
Second: CC(C)Sc1ccc(C(C)Nc2nc3c(cnn3C)c(=O)[nH]2)cc1 (stereo not drawn)
The “Percent Effect” value of the first is lower: 46.54% for the first, 64.6% for the second.

First: Cc1nnc(Nc2cccc(C3CCCN(Cc4ncc[nH]4)C3)n2)s1 (stereo not drawn)
Second: Fc1ccccc1CN1CCC[C@H](Cn2nnc(-c3cccs3)n2)C1
The “Percent Effect” value of the first is lower: -14.35% for the first, 35.5% for the second.

Compared with Cn1ncc2c(NCCOc3ccc(F)cc3)nc(C3CCCC3)nc21, Cn1ncc2c(NCCOCc3ccccc3)nc(C3CCCC3)nc21 is lower in “Percent Effect” value: 105.9% for the first, 58.05% for the second.

Compared with Cn1ncc2c(NCCn3cccc3)nc(C3CCCC3)nc21, CCOCCNc1nc(C2CCCC2)nc2c1cnn2C is lower in “Percent Effect” value: 23.68% for the first, 15.61% for the second.

Going from Cn1ncc2c(NCCC34CCCN3CCC4)nc(C3CCCC3)nc21 to CNCCCNc1nc(C2CCCC2)nc2c1cnn2C, the “Percent Effect” value rises from 10.87% to 15.27%.

First: CC(C)N(CCNc1nc(C2CCCC2)nc2c1cnn2C)C(C)C
Second: Cc1nc(C2CCCN2CC(=O)Nc2cc(C(C)(C)C)nn2C)no1 (stereo not drawn)
The “Percent Effect” value of the first is higher: 95.65% for the first, -17.86% for the second.

First: CCCNC(=O)c1nn(CC)cc1NC(=O)c1cn(C)nc1C
Second: CCc1ccccc1NC(=O)c1cnn(C)c1C
The “Percent Effect” value of the first is higher: 34.88% for the first, 25.28% for the second.

Going from CC(=O)Nc1nc(CN2CCn3c(C)nnc3C2)cs1 to Cc1csc(CN2CC[C@H]3C[C@@H](c4nnc(C)[nH]4)O[C@@H]3C2)n1, the “Percent Effect” value rises from -12.41% to -4.039%.

Compared with COCCCn1c(CN2CCSCC2)cnc1S(=O)(=O)C1CCCC1, CC(C)N(C(=O)Cn1nc2n(c1=O)CCCCC2)C1CCC1 is lower in “Percent Effect” value: 27.36% for the first, 0.8005% for the second.

First: CS(=O)(=O)c1cn[nH]c1C1CCCCN1C(=O)c1cncs1 (stereo not drawn)
Second: O=C(c1cncs1)N1CCCC1c1ccn[nH]1 (stereo not drawn)
The “Percent Effect” value of the first is lower: -10.78% for the first, 104.4% for the second.

Going from O=C(c1n[nH]c(=O)c2ccccc12)N1CCCCC1c1ccn[nH]1 (stereo not drawn) to Fc1ccccc1CN1CCC[C@@H](Cn2nnc(-c3cccs3)n2)C1, the “Percent Effect” value rises from -33.63% to 75.98%.

First: Cc1ncncc1C(=O)N1CCCC(Cc2nccs2)C1 (stereo not drawn)
Second: Cc1n[nH]c(C)c1-c1nccnc1CC1CCN(C(C)C)CC1
The “Percent Effect” value of the first is higher: -16.51% for the first, -33.1% for the second.

First: Nc1no[n+]([O-])c1C(=O)NCc1ccccn1
Second: O=C(COCC1CC1)Nc1ncccc1O
The “Percent Effect” value of the first is lower: -59.59% for the first, -3.464% for the second.

First: CSCC(CCO)Nc1nc(C(F)F)nc2ccccc12 (stereo not drawn)
Second: O=C(CCn1c(C(F)F)cc2cccnc21)NC1CCCC1
The “Percent Effect” value of the first is higher: 41.07% for the first, -12.05% for the second.

Compared with N#Cc1cccc(NC2CC(=O)N(Cc3ccccc3Cl)C2)n1 (stereo not drawn), N#Cc1cccc(NC2CC(=O)N(CCCc3ccccc3)C2)n1 (stereo not drawn) is higher in “Percent Effect” value: -13.97% for the first, 2.519% for the second.

First: N#Cc1cccc(NC2CC(=O)N(C3Cc4ccccc4C3)C2)n1 (stereo not drawn)
Second: Cc1ccoc1C(=O)NC1CCN(Cc2ccccc2C#N)CC1
The “Percent Effect” value of the first is higher: 53.28% for the first, -4.356% for the second.

Going from O=C1CCC2(CCN(Cc3ccsc3)CC2)N1Cc1ccccc1 to Cn1cccc1C(=O)N1CCC2(CC1)CN(S(C)(=O)=O)c1ccccc12, the “Percent Effect” value falls from 26.5% to 9.432%.

Going from CC(CNC(=O)Nc1ccc(C#N)cc1)N1CCc2ccccc21 (stereo not drawn) to CC(CNC(=O)c1ccc(C#N)cc1)N1CCc2ccccc21 (stereo not drawn), the “Percent Effect” value falls from 62.86% to 20.43%.

First: COc1ccc(NC(=O)NCC(C)N2CCc3ccccc32)cc1 (stereo not drawn)
Second: CCC(C(=O)Nc1ccc2nc(C)oc2c1)N1CCCC1=O (stereo not drawn)
The “Percent Effect” value of the first is higher: 13.58% for the first, -18.53% for the second.

Compared with Cc1oncc1C(=O)N1CCC2(CC1)CC(N1CCOCC1)C2.O=C(O)C(F)(F)F, Cc1cc(C2CCC2)nc(N2CCC3(CCNC(=O)CC3)CC2)n1 is higher in “Percent Effect” value: 14.16% for the first, 19.37% for the second.

Going from Cc1nc(NCC2CC2)nc2c1COCC21CCN(CC(=O)N(C)C)C1 (stereo not drawn) to Cc1ccnn1CCC(=O)N1CCCC[C@]2(C)NC(=O)CCC[C@H]12, the “Percent Effect” value rises from -16.56% to 0.426%.

Compared with N#CCCCn1nnnc1Cc1ccc(Br)cc1, CC(C)OCCn1nnnc1Cc1ccc(Br)cc1 is higher in “Percent Effect” value: 19.45% for the first, 80.17% for the second.

First: CN1CCN(C(=O)CCn2nnc3ccccc32)CC(C(N)=O)C1 (stereo not drawn)
Second: CN1CCN(C(=O)CCn2ncc3ccccc32)CC(C(N)=O)C1 (stereo not drawn)
The “Percent Effect” value of the first is higher: 53.1% for the first, 40.84% for the second.

Going from OC(COc1ccccc1Br)COC1CCOCC1 (stereo not drawn) to O=C(COCC1CC1)Nc1cc(-c2ccc(Br)s2)n[nH]1, the “Percent Effect” value rises from 10.03% to 108.2%.

Compared with Clc1ccc(CNc2ccc(Cl)cn2)cc1, CN(C)S(=O)(=O)c1ccc(CNc2ccc(Cl)cn2)cc1 is higher in “Percent Effect” value: -25.47% for the first, 63.29% for the second.

First: CN(c1ccc(CNc2ccc(Cl)cn2)cc1)S(C)(=O)=O
Second: Cn1ccnc1SCC(=O)NCc1ccc2c(c1)CCC(=O)N2
The “Percent Effect” value of the first is higher: 21.91% for the first, -11.99% for the second.

Going from CC(C)CNC(=O)c1cc2c(s1)CCN2S(C)(=O)=O to Cc1ccc(C2CSCCN2C(=O)c2cc(C(N)=O)cs2)o1 (stereo not drawn), the “Percent Effect” value rises from -19.48% to 23.87%.

First: Cc1c(C(=O)N(C)CC(F)(F)F)nnn1-c1ccc(F)cc1
Second: Cc1ccccc1N1CCN(c2nc(N(C)C)nc3c2CCNC3)CC1
The “Percent Effect” value of the first is higher: 26.05% for the first, -18.26% for the second.

For c1ccc2c(c1)CCN(c1nc(-c3ccncc3)nc3c1CCNC3)C2, the “Percent Effect” value was 18.38%.
